Compounds with a hit are over-represented: about 7.5% of the library has one in this group of screens.
FLuc modulator: qHTS profiling assay for firefly luciferase inhibitor/activator using purifed enzyme and Km concentrations of substrates (counterscreen for miR-21 project); Luciferin 4-monooxygenase (Photinus pyralis), P08659; purified FLuc, Km substrates, luminescence inhibition; Potency, µM (series often up to 57.5 µM), actives largely listed as inhibitors; actives 6.9% (n = 360,000); AID 588342, 2011; note: nearly all actives have a fitted effect of over 55% in size
Target sequence (P08659 whole entry, looked up): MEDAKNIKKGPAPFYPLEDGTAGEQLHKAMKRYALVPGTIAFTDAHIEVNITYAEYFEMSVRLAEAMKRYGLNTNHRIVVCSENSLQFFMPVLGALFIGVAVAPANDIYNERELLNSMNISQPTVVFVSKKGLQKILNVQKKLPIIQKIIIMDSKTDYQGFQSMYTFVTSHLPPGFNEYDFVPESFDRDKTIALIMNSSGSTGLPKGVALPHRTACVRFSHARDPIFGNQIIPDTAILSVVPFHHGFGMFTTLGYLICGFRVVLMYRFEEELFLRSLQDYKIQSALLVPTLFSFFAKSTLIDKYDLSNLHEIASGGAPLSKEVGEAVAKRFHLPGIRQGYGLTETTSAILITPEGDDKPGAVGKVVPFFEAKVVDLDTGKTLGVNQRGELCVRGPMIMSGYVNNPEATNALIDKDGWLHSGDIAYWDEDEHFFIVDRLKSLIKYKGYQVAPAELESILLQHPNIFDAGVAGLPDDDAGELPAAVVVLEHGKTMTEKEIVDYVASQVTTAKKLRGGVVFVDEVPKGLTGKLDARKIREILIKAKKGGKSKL
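Purified P. pyralis luciferase, 10 nM final, with Km-level 10 uM D-luciferin and 10 uM ATP in 50 mM Tris acetate pH 7.5, 10 mM Mg acetate, 0.01% Tween-20, 0.05% BSA; 6-point qHTS titration about 60 µM downward; luminescence read.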
ELG1 genotoxic: qHTS screen for small molecules that induce genotoxicity in human embryonic kidney (HEK293T) cells expressing luciferase-tagged ELG1. HEK293T ELG1-luciferase reporter, luminescence, 16 h. Potency, µM (titrated, usually from 46 µM), most hits filed as activators. actives 1.3% (n = 330,000). AID 504466, 2011; note: nearly all actives have a fitted effect of over 60% in size
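HEK293T cells expressing luciferase-tagged ELG1 were treated with compound or DMSO for 16 hr at 37°C. Luciferase activity was then read after 30 min with ONE-Glo at room temperature; rising signal flags genetic stress.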
SMN2 splice enh: qHTS Assay for Enhancers of SMN2 Splice Variant Expression; HEK293 SMN2-luciferase splicing reporter, luminescence, 30-36 h; Potency, µM (top dose mostly 46.1 µM), actives largely listed as activators; actives 2.8% (n = 210,000); note: nearly all actives have a fitted effect of over 55% in size
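HEK293 cells carry an SMN2 […]–luciferase reporter in which exon 7 inclusion puts luciferase in frame. Cells were plated 10-12 h before compound addition, then incubated 30-36 h at 37C. ONE-Glo luminescence was read; sodium butyrate at 4.5 mM final served as control.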
NPC1 prom act: qHTS Assay for NPC1 Promoter Activators. Huh7 NPC1 promoter luciferase reporter, 24 h. Potency, µM (highest dose often 9.22 µM), usual class: activators. actives 2.4% (n = 320,000). AID 485313, 2010; note: nearly all actives have a fitted effect of over 60% in size
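Cells: Huh7 expressing luciferase under the NPC1 promoter, 1500/well. Seeded 2 h, compound added, incubated 24 h at 37 °C. Luciferase reagent, 10 min ambient, then luminescence.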
KinaseGlo FLuc: Counterscreen for Luciferase (Kinase-Glo TM) Inhibition | Potency, µM (highest dose often 38.3 µM), most hits filed as inhibitors | actives 0.28% (n = 200,000) | Luciferin 4-monooxygenase (Photuris pensylvanica), Q27757 | AID 1379, 2008 | Kinase-Glo luciferase, ATP luminescence, 8 min; note: nearly all actives have a fitted effect of over 60% in size
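Kinase-Glo luciferase light output from ATP and luciferin was measured with 10 uM ATP, within the enzyme's linear range. Buffer: 50 mM imidazole pH 7.2, 50 mM KCl, 7 mM MgCl2, 0.01% Tween 20, 0.05% BSA; luminescence read after 8 min at ambient temperature.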
Rab9 prom act: qHTS Assay for Rab9 Promoter Activators; Huh7 Rab9 promoter-luciferase reporter, luminescence, 24 h; Potency, µM (top dose mostly 9.22 µM), usual class: activators; actives 2.8% (n = 320,000); note: nearly all actives have a fitted effect of over 60% in size
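Quantitative HTS format; Huh7 Rab9-luciferase reporter cells (1500/well) receive compound 2 h post-plating, incubate 24 h at 37 °C, then get luciferase reagent for 10 min before luminescence reading.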
Hits are given with their value. Calls come from the whole dose curve; as a rule, active = well fitted curve in the direction sought with a large enough effect; inconclusive = small, poorly fitted or top-dose-only effect, or another doubt; inactive = no such curve, though single readings can be large; an effect the other way counts as inactive or inconclusive.

For Cc1ccc(OC(=O)c2ccc3c(=O)n4c(nc3c2)CCC4)cc1 the results were FLuc modulator 6.01µM, ELG1 genotoxic inactive, NPC1 prom act inactive and Rab9 prom act inactive.
For O=C(c1cc(-c2cccc3ccccc23)nc2ccccc12)N1CCN(CCO)CC1 the results were ELG1 genotoxic inactive.
For O=C(Nc1nc2nccc(-c3ccccc3)n2n1)c1ccc(F)cc1 the results were FLuc modulator inactive, ELG1 genotoxic inactive, SMN2 splice enh inactive, NPC1 prom act inactive, KinaseGlo FLuc inactive and Rab9 prom act inactive.
Screening O=C(Nc1ccc2nc(SCC(=O)N3CCOCC3)sc2c1)c1ccccc1Cl returned FLuc modulator 21.3µM.
O=C(NNC(=O)c1ccccc1O)c1cccc(Br)c1 was read as FLuc modulator 16.9µM, ELG1 genotoxic inactive, NPC1 prom act inconclusive and Rab9 prom act inactive.
`CNS(=O)(=O)c1cccc(C(=O)OCC(=O)c2cc(C)n(CC3CCCO3)c2C)c1` (stereo not given) gave FLuc modulator 1.35µM, ELG1 genotoxic inconclusive, NPC1 prom act 2.51µM and Rab9 prom act 2.82µM.
Cc1ccc(NCC(=O)c2ccc(C)cc2)cc1 was read as FLuc modulator 9.5µM, ELG1 genotoxic inconclusive, NPC1 prom act inactive and Rab9 prom act inactive.
For O=S1(=O)CC/C(=N\Nc2ccccc2)c2ccsc21 the results were FLuc modulator inconclusive, ELG1 genotoxic inactive, SMN2 splice enh inactive, NPC1 prom act inactive, KinaseGlo FLuc inactive and Rab9 prom act inactive.
`Cc1ccc(N2CC(C(=O)OCc3nc(N)nc(Nc4ccccc4C)n3)CC2=O)cc1` (stereo not given) gave FLuc modulator inactive, ELG1 genotoxic inactive, NPC1 prom act inactive and Rab9 prom act inactive.
For CC1(c2ccccc2)NC(=O)N(CC(=O)Nc2cccc(/C=C/c3ccccn3)c2)C1=O (stereo not given) the results were FLuc modulator 19µM, ELG1 genotoxic inactive, NPC1 prom act inactive and Rab9 prom act inactive.
Screening O=C(c1ccc(Cl)nc1)N1CCN(S(=O)(=O)c2ccc(Cl)cc2)CC1 returned FLuc modulator inactive, ELG1 genotoxic inactive, SMN2 splice enh inactive, NPC1 prom act inactive, KinaseGlo FLuc inactive and Rab9 prom act inactive.
For Cc1ccc(/C=C/C(=O)Nc2cccc(S(=O)(=O)N3CCOCC3)c2)o1 the results were FLuc modulator inconclusive, ELG1 genotoxic inactive, SMN2 splice enh inactive, NPC1 prom act inactive, KinaseGlo FLuc inactive and Rab9 prom act inactive.
For O=C(Nc1nc2ccccc2[nH]1)c1ccc(Cl)cc1 the results were FLuc modulator 0.43µM, ELG1 genotoxic inconclusive, NPC1 prom act 0.32µM and Rab9 prom act 0.32µM.
Screening O=C(CSc1ccc(-c2cccc([N+](=O)[O-])c2)nn1)N1CCCC1 returned FLuc modulator inactive, ELG1 genotoxic inactive, SMN2 splice enh inactive, NPC1 prom act inactive, KinaseGlo FLuc inactive and Rab9 prom act inactive.
CCOC(=O)c1cnn(-c2ccc(C(=O)Nc3cc(OC)c(OC)c(OC)c3)cc2)c1N was read as FLuc modulator inactive.
For O=C(/C=C/c1ccc(Cl)cc1Cl)Nc1cccc(S(=O)(=O)NC2=NCCC2)c1 the results were FLuc modulator 0.12µM, ELG1 genotoxic inconclusive, SMN2 splice enh 5.6µM, NPC1 prom act 1µM, KinaseGlo FLuc inactive and Rab9 prom act 0.35µM.
Screening CN(C)c1ccc(/C=C/C(=O)c2ccc3c(c2)OCO3)cc1 returned FLuc modulator 2.7µM, ELG1 genotoxic inconclusive, NPC1 prom act inconclusive and Rab9 prom act inconclusive.
CCCCC(=O)Oc1ccc2oc(-c3ccc(OC)cc3)cc(=O)c2c1 was read as FLuc modulator inconclusive and SMN2 splice enh inactive.
Cc1ccc(NC(=O)c2ccc3snnc3c2)cc1C was read as FLuc modulator 15µM, ELG1 genotoxic inconclusive, SMN2 splice enh 20µM, NPC1 prom act inconclusive and Rab9 prom act inconclusive.
Cc1ccc(CNC(=O)CCN2C(=O)C(C)Oc3ccc(C)cc32)cc1 (stereo not given) was read as FLuc modulator inactive and SMN2 splice enh inactive.
`Cc1ccc2c(c1)COc1c3ccc(C(=O)N[C@@H](CO)C(C)C)cc3nn1-2` gave FLuc modulator 6.7µM, ELG1 genotoxic inconclusive, NPC1 prom act 1.8µM and Rab9 prom act 3.5µM.
Screening Cc1cc(C)cc(C(=O)NCC(c2ccc(N(C)C)cc2)N2CCCC2)c1 (stereo not given) returned FLuc modulator inactive.
Screening CC1(c2ccc(C#N)cc2)NC(=O)N(CC(=O)Nc2cc(S(=O)(=O)N3CCOCC3)ccc2Cl)C1=O (stereo not given) returned FLuc modulator inactive, ELG1 genotoxic inactive, SMN2 splice enh inactive, NPC1 prom act inactive, KinaseGlo FLuc inactive and Rab9 prom act inactive.
For NC(=O)c1c(NC(=O)c2cccnc2)sc2c1CCCCC2 the results were FLuc modulator 1.69µM, ELG1 genotoxic inconclusive, NPC1 prom act 2.24µM and Rab9 prom act 2.51µM.
`COc1ccc(-c2nn(-c3ccccc3)cc2/C=N/Nc2ccc(Cl)c(C(=O)O)c2)cc1OC` gave FLuc modulator 13µM, ELG1 genotoxic inactive, NPC1 prom act inactive and Rab9 prom act inactive.
For COc1ccccc1NC(=O)N1CC(=O)Nc2sc3c(c2C1c1ccccc1)CCCC3 (stereo not given) the results were FLuc modulator inactive.
Screening COc1ccc(OCC(=O)N(Cc2cccc(OC)c2)C2CCS(=O)(=O)C2)cc1 (stereo not given) returned FLuc modulator inactive and SMN2 splice enh inactive.
`CCN(CC)c1ccc2nc3c(=O)n(C)c(=O)n(C)c3nc2c1` gave FLuc modulator inactive and SMN2 splice enh inactive.
For CC(=O)c1ccc(NC(=O)Nc2cccnc2)cc1 the results were FLuc modulator inconclusive, ELG1 genotoxic 20.6µM, NPC1 prom act 2.51µM and Rab9 prom act inconclusive.
`COc1cc(NC(=O)c2noc3c2CC(C(C)(C)C)CC3)cc(OC)c1OC` (stereo not given) gave FLuc modulator inactive and SMN2 splice enh inactive.
For COc1ccc(CCNc2nc(-c3ccc(O)cc3)cs2)cc1OC the results were FLuc modulator 16.9µM, ELG1 genotoxic inactive, NPC1 prom act inactive and Rab9 prom act inactive.
